High-throughput results: PubChem BioAssay, National Center for Advancing Translational Sciences (NCATS)
ATXN2 expr inh: Primary qHTS for Inhibitors of ATXN expression; HEK-293 ATXN2-luciferase reporter, luminescence, 24 h; Potency, µM (series often up to 57 µM), for inactives: at the highest dose activity change, negative = inhibition, most hits filed as inhibitors; hit rate 0.72% among 360,000; also: % is scaled to controls: 0 for no effect and ±100 for the full control effect; nearly all actives have a fitted effect of over 55% in size
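ATXN2-luciferase reporter cells (luciferase flanked by upstream and downstream ATXN2 gene portions) were treated 24 h at 37 °C with compounds at up to 57 uM. SteadyGlo luminescence gave expression; GF-AFC fluorescence gave viability.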
HT1080NT lethal: qHTS for induction of synthetic lethality in tumor cells producing 2HG: qHTS for the HT-1080-NT fibrosarcoma cell line. Potency, µM (titrated, usually from 46.1 µM), for the others: top-dose activity, negative = less viability, hits mostly cytotoxic. AID 686970, 2013. hit rate 1.6% among 360,000. HT-1080-NT fibrosarcoma viability, CellTiter-Glo ATP luminescence, 48 h;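 also: NT is the 2HG producing partner of a matched IDH1 knockdown line; 0% = DMSO-treated cells and -100% = media-only wells without cells; nearly all actives have a fitted effect of over 55% in size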
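750 cells/well, RPMI + 5% FBS; 2 h settle, compound pin-transfer, 48 h at 37 degrees C. CellTiter-Glo 10 min RT, luminescence. Normalized to DMSO and media-only wells.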
TGFb SMAD3 inh: qHTS for Inhibitors of TGF-b; AID 588855, 2011; Potency, µM (doses to about 46.1 µM), inactives show at the top dose activity, negative = inhibition, hits mostly inhibitors; hit rate 1.2% among 410,000; HepG2 CAGA-GFP TGF-b/SMAD3 reporter, GFP fluorescence, 18 h; TGF-beta stimulated, 500 pg/mL final; also: % is scaled to controls: 0 for no effect and ±100 for the full control effect; nearly all actives have a fitted effect of over 65% in size
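Inhibition of TGF-beta-driven CAGA-GFP reporter expression in HEPG2 cells is measured by cellular GFP fluorescence after 18 h stimulation with 500 pg/mL recombinant TGF-beta in 1% FBS medium at 37 degrees C.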
HepG2 tox-1: qHTS for Inhibitors of TGF-b: Cytotox Counterscreen; hit rate 0.76% among 410,000; Potency, µM (series often up to 46.1 µM), for inactives: at the highest dose activity change, negative = cytotoxicity, most hits filed as cytotoxic; HepG2 CAGA-GFP viability, ATP luminescence, 18 h; AID 588856, 2011
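CellTiter-Glo luminescence gave cytotoxicity after 18 hours at 37 degrees C. The cells were HepG2 CAGA-GFP in 1% FBS DMEM, stimulated with 500 pg/mL TGF-beta after compound addition. %Activity was normalised to no-cell wells (complete cell-killing) and DMSO (no toxicity), and curves were fitted and classified.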
HT1080 IDH1KD tx: qHTS for induction of synthetic lethality in tumor cells producing 2HG: qHTS for the HT-1080-IDH1KD cell line; HT-1080 IDH1 knockdown viability, ATP luminescence, 48 h; Potency, µM (doses to about 46.1 µM), without a hit: top-dose activity, negative = toxicity, usual class: cytotoxic; hit rate 2% among 360,000; AID 686971, 2013;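 also: 0% = DMSO wells and -100% = cell-free medium wells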
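Using the IDH1-knockdown HT-1080 line run in the same batch and compound series as the NT line, viability after 48 h at 37 °C was determined by CellTiter-Glo luminescence and expressed as % activity.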
S2 tox: Viability Counterscreen for Primary qHTS for Inhibitors of ATXN expression; S2 cells (HEK-293 line with an ATXN2-luciferase reporter) viability, CellTiter-Fluor protease fluorescence, 24 h; Potency, µM (top dose mostly 56.7 µM), actives largely listed as cytotoxic; hit rate 0.49% among 400,000; AID 651635, 2014; also: nearly all actives have a fitted effect of over 40% in size
TGFb confirm: qHTS for Inhibitors of TGF-b: Confirmation of Cherry Picks; shares compounds with TGFb SMAD3 inh; HepG2 CAGA-GFP TGF-b reporter, GFP fluorescence, 18 h; cells stimulated with TGF-beta, 500 pg/mL; Potency, µM (top dose mostly 46.1 µM), inactives show at the top dose activity, negative = inhibition, usual class: inhibitors; hit rate 63% among 1,600; AID 720534, 2013; also: % is scaled to controls: 0 for no effect and ±100 for the full control effect; nearly all actives have a fitted effect of over 65% in size
HepG2 tox-2: qHTS for Inhibitors of TGF-b: Cytotox Counterscreen for Cherry Picks | hit rate 27% among 1,600 | Potency, µM (series often up to 46.1 µM), inactives show at the top dose activity, negative = cytotoxicity, hits mostly inhibitors | HepG2 CAGA-GFP viability, ATP luminescence, 18 h; cells stimulated with TGF-beta, 500 pg/mL | AID 720535, 2013 | shares compounds with TGFb SMAD3 inh; also: % is scaled to controls: 0 for no effect and ±100 for the full control effect; nearly all actives have a fitted effect of over 70% in size
TGFb CCL64 inh: qHTS for Inhibitors of TGF-b: CCL64 Cells Orthogonal Assay for Cherry Picks. shares compounds with TGFb SMAD3 inh. CCL64 CAGA-GFP reporter, TGF-b stimulated, GFP fluorescence, 18 h. Potency, µM (top dose mostly 46.1 µM), for inactives: top-dose activity, negative = inhibition, actives largely listed as inhibitors. hit rate 41% among 1,600. AID 720536, 2013; also: nearly all actives have a fitted effect of over 65% in size
COP TGFb inh: qHTS for Inhibitors of TGF-b: Hit Validation in HepG2 Cells using COP promoter. HepG2 COP-GFP TGF-b reporter, GFP fluorescence, 18 h; cells stimulated by added recombinant TGF-beta. shares compounds with TGFb SMAD3 inh. AID 720537, 2013. Potency, µM (doses to about 46.1 µM), without a hit: at the top dose activity, negative = inhibition, hits mostly inhibitors. hit rate 3% among 1,600; also: nearly all actives have a fitted effect of over 70% in size
Starred values were filed as active, the others as inactive; i = inactive; ? = inconclusive; . = no result given; [ ] = another dose, or the depositor's remark. An excerpt weighted towards active compounds, which were near 3.8% of everything screened. Calls follow the shape of the dose curve; as a rule, active = well fitted curve in the direction sought with a large enough effect; inconclusive = small, poorly fitted or top-dose-only effect, or another doubt; inactive = no such curve, though single readings can be large; an effect the other way counts as inactive or inconclusive. Potency is read from the fitted curve at half-maximal effect.

SMILES | ATXN2 expr inh | HT1080NT lethal | TGFb SMAD3 inh | HepG2 tox-1 | HT1080 IDH1KD tx | S2 tox | TGFb confirm | HepG2 tox-2 | TGFb CCL64 inh | COP TGFb inh
C=CC[C@@H](CC(=O)N(CCO)Cc1ccccc1)C(=O)N[C@H](C)COC(=O)[C@@H](CC=C)Cc1ccc(F)cc1 | -25% | 0% | -17% | -9% | -13% | i | . | . | . | .
Oc1ccc(C[C@H]2CNC(=S)N2C[C@H]2CCCN2C[C@H](Cc2ccccc2)N2C[C@H](Cc3ccc(O)cc3)N(CCc3ccccc3)C2=S)cc1 | ? | 15µM* | 7.1µM* | 2% | 18µM* | ? | 6.5µM* | ? | 3.7µM* | 48%
COc1ccc(C2CC(=O)N(Cc3cccc(F)c3)c3ccccc3S2)cc1 (configuration not stated) | ? | . | ? | -32% | . | ? | . | . | . | .
CCOC(=O)c1c(C)c(-c2ccccc2)n(CC(=O)Nc2cc(C)ccc2OC)c1C | -3% | . | -17% | -1% | . | i | . | . | . | .
C=CS(=O)(=O)N(Cc1ccccc1)[C@H](CO)CC(C)C | -22% | -13% | -4% | -34% | -4% | ? | . | . | . | .
Cc1cc(C(=O)N(Cc2cc3cc4c(cc3nc2N2CCOCC2)CCC4)CC2CCCO2)c(=O)[nH]c1C (configuration not stated) | . | . | . | . | . | i | . | . | . | .
FC(F)(F)c1nc2ccccc2n2c(-c3ccc(Cl)cc3)nnc12 | -24% | 5.8µM* | 4.5µM* | -32% | 4.6µM* | i | 5.2µM* | ? | 12% | 66%
CCC(=O)C1=C(c2cccc([N+](=O)[O-])c2)N(C(=O)CC)n2c(nnc2C2CCCCC2)S1 | . | . | 5% | 2% | . | . | . | . | . | .
Oc1ccc(C[C@H]2CNC(=S)N2CC2CCCN2C[C@H](Cc2ccc(O)cc2)N2C[C@H](Cc3ccc(O)cc3)N(CC3CCCCCC3)C2=S)cc1 (some centres not stated) | 20µM* | ? | 7.9µM* | -10% | ? | ? | 16µM* | ? | 3.3µM* | 13%
OCCCn1c(C(CO)Nc2nc(-c3ccc(Cl)cc3)cs2)nc2ccccc21 (configuration not stated) | -30% | -13% | 18µM* | -29% | -16% | i | 15µM* | -29% | ? | 10%
CC(=O)Oc1c(Br)cc(N(C(C)=O)S(=O)(=O)c2ccccc2)c2ccccc12 | ? | ? | 8.9µM* | -91% | ? | i | 16µM* | ? | 13µM* | ?
CCOC(=O)c1ccc(Nc2ncnc3c2cnn3C)cc1 | 6% | -5% | 1% | -21% | 16%[9.24 µM] | i | . | . | . | .
